Shown are actives, neighbours in structure and some others; about 4.2% of the full set was active somewhere.
TIM10 inh = growth inhibitors of TIM10 yeast strain | S. cerevisiae TIM10 strain growth, BacTiter-Glo luminescence, 24 h | AID 463195 | 1.4% of 330,000 active | inhibition, % at 10 µM;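 active = inhibition of 40% or more at the single tested concentration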;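 note: wild-type TIM10 isogenic control strain grown at permissive 25 °C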
NALP3 yeast inh = inhibitors of NALP3 inflammasome in yeast; inhibition, % at 10 µM; AID 2825; 0.39% of 330,000 active; Yeast reconstituted NLRP3/ASC/caspase-1, beta-gal luminescence, 24 h;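 active = inhibition of 50% or more; inactive = inhibition below 50%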
tim23-1 inh = inhibits growth of tim23-1 mutant yeast | 1.3% of 330,000 active | AID 463212 | inhibition, % at 20 µM | S. cerevisiae tim23-1 growth, BacTiter-Glo luminescence, 24 h;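 active = growth inhibition of the mutant yeast at or above 50%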;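 note: temperature-sensitive mutant grown at 25 °C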
V-ATPase pHluor = regulators of yeast V-ATPase proton transport | AID 504577 | S. cerevisiae, pHLuorin cytosolic pH fluorescence | response, % at 10 µM | 0.37% of 350,000 active; in the data active = response mostly above about 7.3%, no sharp cut-off; inactive = mostly below about 5.4%; note: actives read high
tim10-1 inh = tim10-1 yeast growth inhibition | S. cerevisiae tim10-1 ts strain growth, BacTiter-Glo, 24 h | inhibition, % at 20 µM | 2.2% of 330,000 active | AID 463190;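 active = inhibition of at least 40%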;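 note: mutant grown at 25 °C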
NALP1 yeast inh = NALP1 inhibition; inhibition, % at 10 µM; 0.61% of 280,000 active; S. cerevisiae NALP1/ASC/caspase-1 growth, X-gal OD620, 72 h; in the data active = inhibition mostly above about 24%, no sharp cut-off; inactive = mostly below about 32%
NALP3 confirm = confirmation of NALP3 inhibitors in yeast. inhibition, % at 10 µM. shares compounds with NALP3 yeast inh. yeast expressing human NALP3, luminescence. 81% of 1,300 active. AID 435006; in the data active = inhibition above about 48%
Casp1 ASC ctr = caspase-1-ASC yeast counter-screen hit; shares compounds with NALP3 yeast inh; yeast expressing Caspase-1-ASC, luminescence counter screen; inhibition, % at 10 µM; 66% of 1,000 active
NALP3 yeast rt = confirmation retest of NALP3 inhibitors in yeast; 53% of 1,000 active; inhibition, % at 10 µM; shares compounds with NALP3 yeast inh; yeast expressing human NALP3, luminescence read-out
Each line names hits and unclear results; the compound was inactive in the other large screens (follow-up assays come after a bar, where shown). Cut-off read from the data, not from the text of the source, unless noted: active = inhibition above about 50%; inactive = the rest.

COc1ccc(-c2cc(C(=O)N3CCOCC3)c3cc(C)ccc3n2)cc1	none
CCOC(=O)c1cnc(SC)nc1N1CCCC1	NALP3 yeast inh 56 | NALP3 confirm 52 | Casp1 ASC ctr 56 | NALP3 yeast rt inactive
CCSc1nnc(NC(=O)c2cccs2)s1	NALP3 yeast inh 53, V-ATPase pHluor 16 | NALP3 confirm 64 | Casp1 ASC ctr inactive | NALP3 yeast rt inactive
Cc1ccc(-n2ncc3c2ncn2c(-c4ccncc4)nnc32)cc1	none (no result: TIM10 inh, NALP3 yeast inh, tim23-1 inh, V-ATPase pHluor, tim10-1 inh)
Clc1nnc(N/N=C/c2ccccc2)c2ccccc12	NALP3 yeast inh 60 | NALP3 confirm 71 | Casp1 ASC ctr inactive | NALP3 yeast rt inactive
COc1ccc(CN2CCC(C(=O)Nc3ccc(Oc4cccnc4)cc3)CC2)c(C)c1C	none
Cc1cc2nc(-c3cccc(NC(=O)c4ccc(Br)o4)c3)oc2cc1C	none
CCOc1ccc(C(=O)N[C@H](C(=O)NC2CCCCC2)C(C)C)cc1	none (no result: TIM10 inh, NALP3 yeast inh, tim23-1 inh, tim10-1 inh, NALP1 yeast inh)
Cc1cc(C)c(OCC(=O)Nc2ccc(NC(=O)c3ccco3)cc2)c([N+](=O)[O-])c1	none (no result: TIM10 inh, NALP3 yeast inh, tim23-1 inh, tim10-1 inh)
Cc1cccc2sc(NC(=O)c3ccc(Cl)s3)nc12	none
Cc1ccc(Cl)cc1NCN1C(=O)c2ccccc2C1=O	none (no result: TIM10 inh, NALP3 yeast inh, tim23-1 inh, tim10-1 inh, NALP1 yeast inh)
CN1CCN(c2ccccc2NC(=O)c2cc3c(s2)-c2ccccc2OC3)CC1	NALP3 yeast inh 71 (no result: NALP1 yeast inh) | NALP3 confirm 76 | Casp1 ASC ctr 82 | NALP3 yeast rt 76
COc1ccc(-c2cc3nc4ccccc4n3c(N)c2C#N)cc1	NALP3 yeast inh 68 | NALP3 confirm inactive | Casp1 ASC ctr inactive | NALP3 yeast rt inactive
CCn1c(COc2ccc(C)cc2)nc2ccccc21	NALP3 yeast inh 64.7 | NALP3 confirm 78.8
Cc1ccccc1CN1CCSc2sccc2C1=O	NALP3 yeast inh 58 | NALP3 confirm inactive | Casp1 ASC ctr inactive | NALP3 yeast rt inactive
CC(=O)Nc1ccc(S(=O)(=O)N2CCN(S(=O)(=O)c3ccc(NC(C)=O)cc3)CC2)cc1	none
O=C(C1CCN(S(=O)(=O)c2cccc3cccnc23)CC1)N1CCn2c1nc1ccccc12	NALP3 yeast inh 80 | NALP3 confirm 90 | Casp1 ASC ctr 85 | NALP3 yeast rt 87
Cc1ccccc1OCCn1c(=S)[nH]c2ccccc21	NALP3 yeast inh 53 | NALP3 confirm 79 | Casp1 ASC ctr 67 | NALP3 yeast rt inactive
CCC(Sc1nc2c(c(=O)n1CC)SC(C)C2)C(=O)OC (stereo unspecified)	none
Cn1ncc2c(Nc3ccc(-c4ccccc4)cc3)ncnc21	NALP3 yeast inh 51 (no result: V-ATPase pHluor) | NALP3 confirm 52 | Casp1 ASC ctr 60 | NALP3 yeast rt 54
CN(Cc1ccccc1)C(=O)c1[nH]cnc1C(=O)NC1CCN(C(=O)OC(C)(C)C)CC1	none (no result: NALP1 yeast inh)
CN1CCN(C2Cc3cc(F)ccc3Sc3ccc(Cl)cc32)CC1 (stereo unspecified)	none (no result: NALP1 yeast inh)
Cc1ccc(S(=O)(=O)NCCC(=O)Nc2cc(F)ccc2C)cc1C	none
CC1=C(C(=O)Nc2ccccc2Cl)C(c2ccc(N(C)C)cc2)NC(=O)N1 (stereo unspecified)	none
O=C(NNC(=O)c1ccc(Oc2ccc(C3SCCS3)cc2)o1)c1ccc(Cl)cc1	NALP3 yeast inh 53.1 (no result: NALP1 yeast inh) | NALP3 confirm inactive
Cc1ccc(-n2c3c(cc(C(=O)NCC(=O)c4ccccc4)c2=O)C(=O)CCC3)cc1	none
Fc1ccc(-c2nnn(Cc3nc4ccccc4s3)n2)cc1	NALP3 yeast inh 54.0 | NALP3 confirm 64.9 | Casp1 ASC ctr inactive | NALP3 yeast rt inactive
CCOC(=O)N1CCN(S(=O)(=O)c2ccc3[nH]c(=O)oc3c2)CC1	none
Cc1ccc(NC(=O)C(c2ccccc2)C2CCCC2)cc1 (stereo unspecified)	none (no result: TIM10 inh, NALP3 yeast inh, tim23-1 inh, tim10-1 inh)
CCCC[n+]1c(C)sc2cc(OC)ccc21	none
O=C(Nc1ccc(Nc2ccccc2)cc1)C(Cl)(Cl)Cl	NALP3 yeast inh 60.7 | NALP3 confirm 68.0
O=c1c2cc(Br)ccc2nc(-c2ccc([N+](=O)[O-])cc2)n1O	NALP3 yeast inh 52.9 | NALP3 confirm 78.6 | Casp1 ASC ctr inactive | NALP3 yeast rt 62.1
COc1ccccc1NC(=O)Nc1ccc(C)cn1	NALP3 yeast inh 61 | NALP3 confirm 76 | Casp1 ASC ctr 68 | NALP3 yeast rt 65
